“And” between values parts separate entries of the source, which are not always exact repeats. Identical values can stand only once. Results filed as inconclusive are left out. More than one record can exist for a structure, and the calls need not agree. The source made the active and inactive calls. Unless noted, calls come from the whole dose curve; as a rule, active = well fitted curve in the direction sought with a large enough effect in the repeat runs; inconclusive = weak or mixed curves; inactive = no such curve, though single readings can be large; an effect the other way counts as inactive or inconclusive.
Tests used:
[1] = qHTS assay to identify small molecule antagonists of the glucocorticoid receptor (GR) signaling pathway - cell viability counter screen (AID 720693); note: nearly all actives have a fitted effect of over 55% in size
[2] = qHTS assay for identifying genotoxic compounds that show differential cytotoxicity against isogenic chicken DT40 cell lines with known DNA damage response pathways - wild type cell line (AID 743012); note: nearly all actives have a fitted effect of over 60% in size; note: potency is the fitted concentration of half-maximal effect
In short: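 Endpoint: CellTiter-Glo luminescence, 30 min RT. Cells: wild type DT40, 300/well. Exposure: compounds in DMSO, 40 h, 37 C/5% CO2, after ~0.5 h pre-incubation.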

[3] = qHTS assay for identifying genotoxic compounds that show differential cytotoxicity against isogenic chicken DT40 cell lines with known DNA damage response pathways - Rev3 mutant cell line (AID 743014); note: nearly all actives have a fitted effect of over 55% in size; note: potency is the fitted concentration of half-maximal effect
[4] = qHTS assay for identifying genotoxic compounds that show differential cytotoxicity against isogenic chicken DT40 cell lines with known DNA damage response pathways - Rad54/Ku70 mutant cell line (AID 743015); note: nearly all actives have a fitted effect of over 60% in size; note: potency is the fitted concentration of half-maximal effect
[5] = qHTS assay to identify small molecule antagonists of the androgen receptor (AR) signaling pathway - cell viability counter screen (AID 743033; note: nearly all actives have a fitted effect of over 45% in size; note: potency is the fitted concentration of half-maximal effect)
[6] = qHTS assay to identify small molecule antagonists of the androgen receptor (AR) signaling pathway using the MDA cell line - cell viability counter screen (AID 743041; note: nearly all actives have a fitted effect of over 45% in size)
In short: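 qHTS viability read-out; MDA-kb2 AR-luc; R1881-stimulated; 16 h exposure at 37C, 0% CO2; CellTiter-Fluor, 30 min; fluorescence intensity.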

[7] = molecular target: Androgen receptor (Homo sapiens) (UniProt P10275); experiment: qHTS assay to identify small molecule antagonists of the androgen receptor (AR) signaling pathway (AID 743035; active = well fitted inhibition curve with a large enough effect in the signal ratio in the repeat runs, not every such curve was filed as active; the % refers to the signal ratio)
Sequence of Androgen receptor (Homo sapiens) (P10275 whole entry, looked up): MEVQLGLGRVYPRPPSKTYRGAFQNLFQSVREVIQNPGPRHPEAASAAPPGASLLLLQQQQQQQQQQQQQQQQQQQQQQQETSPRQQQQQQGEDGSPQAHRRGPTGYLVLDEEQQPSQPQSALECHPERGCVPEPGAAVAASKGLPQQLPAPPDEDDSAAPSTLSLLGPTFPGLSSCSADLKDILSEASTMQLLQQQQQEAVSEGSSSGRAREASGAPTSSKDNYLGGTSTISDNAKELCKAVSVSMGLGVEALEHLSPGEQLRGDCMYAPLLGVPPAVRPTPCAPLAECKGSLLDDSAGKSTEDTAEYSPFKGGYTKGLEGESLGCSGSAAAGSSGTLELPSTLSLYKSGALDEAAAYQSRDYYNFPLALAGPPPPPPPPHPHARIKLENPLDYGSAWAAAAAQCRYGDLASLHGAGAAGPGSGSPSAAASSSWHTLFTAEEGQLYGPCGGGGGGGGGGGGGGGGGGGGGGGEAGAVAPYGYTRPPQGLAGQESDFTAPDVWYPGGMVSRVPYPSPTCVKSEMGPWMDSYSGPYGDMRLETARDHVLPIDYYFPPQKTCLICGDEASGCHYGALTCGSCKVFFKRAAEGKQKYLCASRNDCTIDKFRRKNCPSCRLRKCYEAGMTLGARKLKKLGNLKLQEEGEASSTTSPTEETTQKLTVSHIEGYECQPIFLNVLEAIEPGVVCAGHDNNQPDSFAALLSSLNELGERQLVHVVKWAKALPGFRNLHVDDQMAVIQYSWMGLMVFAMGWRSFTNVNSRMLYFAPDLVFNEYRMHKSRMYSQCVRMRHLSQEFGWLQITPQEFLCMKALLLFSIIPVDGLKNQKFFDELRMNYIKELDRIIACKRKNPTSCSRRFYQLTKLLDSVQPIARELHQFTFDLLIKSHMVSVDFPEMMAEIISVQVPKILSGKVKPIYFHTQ
In short: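 R1881 agonist challenge of a HEK293 UAS-beta-lactamase AR reporter line in the presence of compound (16 h, 37C); signal taken as FRET fluorescence after 2 h with LiveBLAzer B/G substrate at room temperature.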

[8] = molecular target: Androgen receptor (Homo sapiens) (UniProt P10275); experiment: qHTS assay to identify small molecule agonists of the androgen receptor (AR) signaling pathway (AID 743036; active = well fitted activation curve with a large enough effect in the signal ratio in the repeat runs, with a control signal flat, not every such curve was filed as active; the % refers to the signal ratio)
In short: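 Cell-based FRET reporter assay: HEK293 line with a UAS-beta-lactamase construct, compounds added in DMSO, 16 h exposure at 37C, then 2 h substrate step at room temperature and fluorescence intensity read.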

[9] = molecular target: Androgen receptor (Homo sapiens) (UniProt P10275); experiment: qHTS assay to identify small molecule agonists of the androgen receptor (AR) signaling pathway using the MDA cell line (AID 743040; note: nearly all actives have a fitted effect of over 20% in size)
In short: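 Agonist activity is measured as luciferase luminescence in human MDA-kb2 cells whose MMTV reporter responds to both AR and GR. Compounds in DMSO incubate 16 h at 37C, 0% CO2, and ONE-Glo is read after 30 min.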

[10] = molecular target: Androgen receptor (Homo sapiens) (UniProt P10275); experiment: qHTS assay to identify small molecule antagonists of the androgen receptor (AR) signaling pathway using the MDA cell line (AID 743042; note: nearly all actives have a fitted effect of over 55% in size)
In short: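 MDA-kb2 cells (human breast carcinoma, stably carrying an MMTV-luciferase reporter responsive to AR and GR) were plated at 3,000 cells/well and preincubated 5 hr at 37C, then given compound plus R1881 agonist for 16 h. ONE-Glo luminescence was read.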
% is set by controls: 0 for no effect and ±100 for the full control effect.

CC(=O)OCC(=O)[C@@]12N=C(C)O[C@@H]1C[C@H]1[C@@H]3CCC4=CC(=O)C=C[C@]4(C)[C@H]3[C@@H](O)C[C@@]12C
inactive: outcome [1] | Potency [2] | Potency [3] | Potency [4] | Potency [5] | Potency [6]

CCCCOC(=O)COc1ccc(Cl)cc1Cl
inactive: outcome [1] | Potency [2] | Potency [3] | Potency [4] | Potency [6]

c1ccc(OCCOc2ccccc2)cc1
inactive: outcome [1] | Potency [2] | Potency [3] | Potency [4] | Potency [6]

CC1=CCC2CC1C2(C)C (stereo unspecified)
inactive: outcome [1] | Potency [2] | Potency [3] | Potency [4] | Potency [5] | Potency [6]

CCCCCCCCCCCCCCO
inactive: outcome [1] | Potency [2] | Potency [3] | Potency [4] | Potency [6]

OCCOCCOCCO
inactive: Potency [2] | Potency [3] | Potency [4] | Potency [5] | outcome [7] | Potency [8] | Potency [9] | Potency [6] | outcome [10]

Nc1ccccc1[N+](=O)[O-]
inactive: outcome [1] | Potency [2] | Potency [3] | Potency [4] | Potency [6]

c1ccc2c(c1)ccc1ccccc12
active: Potency [3] 68.6 µM | Potency [4] 30.6 µM
inactive: outcome [1] | outcome [7] | Potency [8] | Potency [9] | Potency [6] | outcome [10]

OCc1cccnc1
inactive: outcome [1] | Potency [2] | Potency [3] | Potency [4] | Potency [5] | Potency [6]

CC1=CC(=O)NS(=O)(=O)O1
inactive: outcome [1] | Potency [2] | Potency [3] | Potency [4] | Potency [5] | Potency [6]

CN(C)CCCN
inactive: outcome [1] | Potency [2] | Potency [3] | Potency [4] | Potency [6]

C=CCOC(=O)c1ccccc1C(=O)OCC=C
inactive: outcome [1] | Potency [2] | Potency [4] | Potency [5] | Potency [6]

CSCCC=O
inactive: outcome [1] | Potency [2] | Potency [4] | Potency [5] | Potency [6]

O=c1[nH]c(=O)n([C@H]2C[C@H](O)[C@@H](CO)O2)cc1Br
active: Potency [4] 11.9 µM and 24.7 µM
inactive: outcome [1] | Potency [2] | Potency [6]

C[Si](O[Si](C)(C)C)O[Si](C)(C)C
inactive: outcome [1] | Potency [2] | Potency [3] | Potency [4] | outcome [7] | Potency [8] | Potency [9] | Potency [6] | outcome [10]

CC(=O)Nc1cccc(O)c1
inactive: outcome [1] | Potency [2] | Potency [3] | Potency [4] | Potency [6]

Oc1cccc2ccccc12
inactive: outcome [1] | Potency [2] | Potency [3] | Potency [4] | Potency [5] | Potency [6]

Fc1ccc(Br)cc1
inactive: outcome [1] | Potency [2] | Potency [3] | Potency [4] | Potency [6]

CCCCC(CC)COC(=O)CCCCC(=O)OCC(CC)CCCC (stereo unspecified)
inactive: outcome [1] | Potency [6]

CCCCCCCCCCCCOCCO
inactive: outcome [1] | Potency [4] | Potency [8] | Potency [9] | Potency [6] | outcome [10]

COc1ccc(Cl)cc1C(=O)NCCc1ccc(S(=O)(=O)NC(=O)NC2CCCCC2)cc1
inactive: outcome [1] | Potency [3] | Potency [6]

COS(C)(=O)=O
inactive: outcome [1] | Potency [2] | Potency [3] | Potency [4] | Potency [6]

CC(=O)Nc1ccccc1
inactive: outcome [1] | Potency [2] | Potency [3] | Potency [4] | Potency [6]

FC(F)(F)c1ccc(Cl)c(Cl)c1
inactive: outcome [1] | Potency [2] | Potency [3] | Potency [4] | outcome [7] | Potency [8] | Potency [9] | Potency [6] | outcome [10]

C=CCNC(N)=S
inactive: Potency [2] | Potency [3] | Potency [4] | Potency [5] | Potency [6]

CCCCC(CC)COC(=O)CS (stereo unspecified)
inactive and 61.1 µM (active): Potency [4]
inactive: Potency [2] | Potency [3] | Potency [5] | Potency [6]

O=C(O)c1cc(O)c(O)c(O)c1
inactive: Potency [5] | Potency [6]
active: Potency [2] 26.6 µM and 30.9 µM | Potency [3] 26.6 µM and 24.6 µM | Potency [4] 27.6 µM

O=C(O)[C@H](O)[C@@H](O)[C@H](O)[C@H](O)CO
inactive: Potency [2] | Potency [3] | Potency [4] | Potency [6]

Cc1cccnc1
inactive: Potency [2] | Potency [3] | Potency [4] | Potency [6]

COc1ccc(Nc2ccccc2)c(C)c1
inactive: Potency [2] | Potency [3] | Potency [4] | Potency [6]

Cc1ccc(S(N)(=O)=O)cc1
inactive: Potency [2] | Potency [3] | Potency [4] | Potency [5] | Potency [6]

NNc1nncc2ccccc12
active: Potency [5] 21.9 µM

CC(=O)c1ccccc1
inactive: Potency [2] | Potency [3] | Potency [4] | Potency [6]

CCCCN(CCCC)CCCC
inactive: Potency [2] | Potency [3] | Potency [4] | Potency [6]

CCN(CC)CCCC(C)Nc1ccnc2cc(Cl)ccc12 (stereo unspecified)
active: Potency [2] 21.1 µM | Potency [3] 13.3 µM and 2.66 µM | Potency [4] 18.8 µM
inactive: viability change, negative = cytotoxic [6] -15.9% [at 8.47 µM]

Cc1ccc(N(C)C)cc1
inactive: Potency [2] | Potency [3] | Potency [4] | outcome [7] | Potency [8] | Potency [9] | Potency [6] | outcome [10]

C[C@H]1C[C@H]2[C@@H]3CCC4=CC(=O)C=C[C@]4(C)[C@@]3(F)[C@@H](O)C[C@]2(C)[C@@]1(O)C(=O)CO
inactive and 68.6 µM (active): Potency [4]
inactive: Potency [2] | Potency [6]
active: Potency [3] 27.3 µM

O=C(O)CCCCCCCCCCC(=O)O
inactive: Potency [2] | Potency [3] | Potency [4] | Potency [5] | Potency [6]

C=C(C)C(=O)OCCOCCOCCOC(=O)C(=C)C
inactive: Potency [2] | Potency [3] | Potency [4] | Potency [6]

CCCCC(CC)CO (stereo unspecified)
inactive: Potency [2] | Potency [3] | Potency [4] | Potency [5] | Potency [6]

CC(=O)CC(=O)Nc1ccccc1C
inactive: Potency [2] | Potency [3] | Potency [4] | Potency [5] | Potency [6]

COc1cc(Cc2cnc(N)nc2N)cc(OC)c1OC
inactive: Potency [2] | Potency [3] | Potency [4] | Potency [5] | Potency [6]

CC(O)COCC(C)O (stereo unspecified)
inactive: Potency [2] | Potency [3] | Potency [4] | Potency [5] | Potency [6]

CCCC(C)=O
inactive: Potency [2] | Potency [3] | Potency [4] | Potency [5] | Potency [6]

C#CCN(C)Cc1ccccc1
inactive: Potency [2] | Potency [3] | Potency [4] | Potency [6]

C=C(C)C(=O)Nc1ccc(Cl)c(Cl)c1
inactive: Potency [2] | Potency [3] | Potency [4] | Potency [6]

CN(C)CCC(c1ccc(Cl)cc1)c1ccccn1 (stereo unspecified)
inactive: Potency [2] | Potency [3] | Potency [4] | Potency [5] | Potency [6]

CCCSc1ccc2nc(NC(=O)OC)[nH]c2c1
inactive: Potency [5] | Potency [6]
active: Potency [2] 227 nM and 1.09 µM | Potency [3] 359 nM and 969 nM | Potency [4] 452 nM and 1.09 µM

O=[N+]([O-])c1ccc(/C=C/c2ccc([N+](=O)[O-])cc2S(=O)(=O)O)c(S(=O)(=O)O)c1
inactive: Potency [2] | Potency [3] | Potency [4] | Potency [5] | Potency [6]

CN(C)CCC(c1ccccc1)c1ccccn1 (stereo unspecified)
inactive: Potency [2] | Potency [3] | Potency [4] | Potency [6]

CC(C)CC(=O)CC(C)C
inactive: Potency [2] | Potency [3] | Potency [4] | Potency [6]

O=c1[nH]nnc2ccccc12
inactive: Potency [2] | Potency [3] | Potency [4] | Potency [6]

O=P(OC(CCl)CCl)(OC(CCl)CCl)OC(CCl)CCl
active: Potency [2] 43.3 µM | Potency [3] 30.5 µM and 19.3 µM | Potency [4] 54.2 µM and 61.1 µM
inactive: Potency [6]

O=S(=O)(O)c1ccc2ccccc2c1
inactive: Potency [5] | Potency [6]
inactive and 54.6 µM (active): Potency [2] | Potency [4]
inactive and 43.4 µM (active): Potency [3]

OCCOCCN1CCN(C2=Nc3ccccc3Sc3ccccc32)CC1
inactive: Potency [6]
inactive and 26.8 µM (active): Potency [5]
active: Potency [2] 29.8 µM and 8.41 µM | Potency [3] 26.6 µM and 9.44 µM | Potency [4] 26.6 µM

C#C[C@]1(O)CC[C@H]2[C@@H]3CCC4=CC(=O)CC[C@@H]4[C@H]3CC[C@@]21C
inactive and 30.6 µM (active): Potency [2]
inactive: Potency [5] | Potency [6]
inactive and 27.3 µM (active): Potency [3]
active: Potency [4] 27.3 µM

CCCCC(CC)COC(=O)C(C#N)=C(c1ccccc1)c1ccccc1 (stereo unspecified)
13.3 µM (active) and inactive: Potency [4]
active: Potency [2] 11.9 µM
inactive: Potency [3] | Potency [6]

CC(=O)CC(=O)Nc1ccccc1
inactive: Potency [2] | Potency [3] | Potency [4] | Potency [5] | Potency [6]

COc1ccc(NC(C)=O)cc1N
inactive: Potency [2] | Potency [3] | Potency [4] | Potency [5] | Potency [6]

O=C(O)CC(C(=O)O)C(CC(=O)O)C(=O)O (stereo unspecified)
inactive: Potency [2] | Potency [3] | Potency [4] | Potency [5] | Potency [6]

C=C(C)C(=O)O[C@H]1C[C@@H]2CC[C@@]1(C)C2(C)C
inactive: Potency [2] | Potency [3] | Potency [4] | Potency [5] | Potency [6]

CC1=C(C)S(=O)(=O)CCS1(=O)=O
active: Potency [3] 68.6 µM | Potency [4] 60 µM and 61.1 µM
inactive: Potency [5] | outcome [7] | Potency [8] | Potency [9] | Potency [6]

CCc1ccc(CCOc2ccc(CC3SC(=O)NC3=O)cc2)nc1 (stereo unspecified)
active: Potency [4] 11.9 µM and 61.1 µM
inactive and 68.6 µM (active): Potency [2] | Potency [3]
inactive: Potency [5] | Potency [6]

— PubChem BioAssay (Tox21)
